Experimental data from PubChem BioAssay (NCI).
The panel holds about 83,000 compounds, 20% with a hit somewhere; the sample as a whole holds those more often.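 Percent growth is the endpoint: 0 to 100 indicates growth inhibition (40 means 60% inhibition), 0 means no net growth, and negative values indicate cell death.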 Unmarked numbers belong to inactive results. Active and inactive are the calls of the source. The calls were made as follows: active = growth percent below 10; inactive = the rest.

Columns and labels:
Experiment in all cases: NCI-60 one-dose screen, 48 h (100 = growth as untreated, 0 = no growth, -100 = all killed)
Conditions in all cases: 10 µM
HT29 colon = tested on: HT29 colon
SNB-75 CNS = tested on: SNB-75 CNS
SNB-19 CNS = tested on: SNB-19 CNS
U251 CNS = tested on: U251 CNS
PC-3 prostate = tested on: PC-3 prostate
SK-MEL-5 melanoma = tested on: SK-MEL-5 melanoma
UACC-62 melanoma = tested on: UACC-62 melanoma
LOX IMVI melanoma = tested on: LOX IMVI melanoma
SK-MEL-28 melanoma = tested on: SK-MEL-28 melanoma
SK-MEL-2 melanoma = tested on: SK-MEL-2 melanoma
SN12C renal = tested on: SN12C renal
UO-31 renal = tested on: UO-31 renal
TK-10 renal = tested on: TK-10 renal
ACHN renal = tested on: ACHN renal
CAKI-1 renal = tested on: CAKI-1 renal
CCRF-CEM leukemia = tested on: CCRF-CEM leukemia
MOLT-4 leukemia = tested on: MOLT-4 leukemia
SR leukemia = tested on: SR leukemia
A498 renal = tested on: A498 renal

Compound	growth (HT29 colon)	growth (SNB-75 CNS)	growth (SNB-19 CNS)	growth (U251 CNS)	growth (PC-3 prostate)	growth (SK-MEL-5 melanoma)	growth (UACC-62 melanoma)	growth (LOX IMVI melanoma)	growth (SK-MEL-28 melanoma)	growth (SK-MEL-2 melanoma)	growth (SN12C renal)	growth (UO-31 renal)	growth (TK-10 renal)	growth (ACHN renal)	growth (CAKI-1 renal)	growth (CCRF-CEM leukemia)	growth (MOLT-4 leukemia)	growth (SR leukemia)	growth (A498 renal)
N#Cc1ncc(-c2cc(F)c(F)c(F)c2)c(NC2CCCCCC2)n1	97.6%	65.1%	90.9%	50.2%	77.1%	93%	84.8%	84.9%	94.1%	96.2%	83.6%	89.4%	105%	92.6%	92.9%	83.9%	78.1%	78.8%	–
COc1cc(-c2cc(/C=C/C(=O)c3ccc(F)c(F)c3)[nH]n2)cc(OC)c1OC	53.7%	56.7%	67.8%	41.5%	11.7%	75.6%	51.4%	55.9%	73.4%	83.1%	39.2%	61.2%	–	36.8%	6.42% (active)	33.3%	41%	44.3%	60.9%
O=C(CCCCC[P+](c1ccccc1)(c1ccccc1)c1ccccc1)NC(COC(=O)C(Cl)Cl)(COC(=O)C(Cl)Cl)COC(=O)C(Cl)Cl	96.6%	103%	98.3%	97.1%	90.5%	92.4%	98%	102%	108%	100%	96.8%	94%	87.4%	113%	107%	88.7%	97.6%	88.8%	–
CN1c2ccccc2[C@]2(Cc3ccccc3)Cc3ccccc3N[C@H]12	86.9%	89.6%	104%	106%	100%	108%	87.5%	104%	99.7%	95%	109%	73.4%	114%	103%	112%	92.2%	90.2%	91.2%	–
COc1ccc(/C=C/C(=O)Nc2ccc(-c3nc4ccc(OC)cc4s3)cc2)cc1	110%	102%	105%	109%	101%	104%	108%	92.3%	111%	105%	103%	85.2%	109%	114%	104%	98.3%	81.6%	86.7%	–
COc1ccc(-c2nc(-c3nc4ccc(OC)cc4[nH]3)cc3c2[nH]c2ccccc23)cc1	17.4%	67.3%	37.5%	14.3%	25.8%	49.9%	50%	27.2%	47.7%	11.2%	20.7%	8.19% (active)	–	31.9%	0.0135% (active)	11%	47.3%	33.6%	46.3%
COc1ccc(-c2cc(-c3ccc(N(C)C)cc3)c(C#N)c(N3CCCC3)n2)cc1	63.2%	99.7%	90.1%	86%	82.2%	58.5%	102%	34.2%	93.4%	84%	89.2%	81.7%	85.4%	98.5%	–	79.5%	81.2%	40.8%	106%
COc1cc(-c2cc(/C=C/C(=O)c3ccc4c(c3)OCO4)[nH]n2)cc(OC)c1OC	43%	69.7%	66.5%	43%	59%	95.9%	78.9%	42.8%	94.3%	100%	63.9%	38.7%	–	84.6%	59.7%	0.141% (active)	52.7%	-15.1% (active)	73.7%
Cc1cccc2c1O/C(=C\c1ccc([N+](=O)[O-])o1)C2=O	-67.4% (active)	65%	44.2%	-19.7% (active)	-36.3% (active)	-83.5% (active)	-58.9% (active)	-83.6% (active)	-56.6% (active)	-62.8% (active)	-17.5% (active)	-62.6% (active)	-88.2% (active)	-81.9% (active)	-3% (active)	-26.4% (active)	-14.7% (active)	2.46% (active)	–
